# Sampled rows, rich in hits. Any-hit rate of the full collection: about 4%.
# PAX8 inh HTS: lowers PAX8-driven luciferase in RMG-I cells; RMG-I TPO-luciferase reporter, SteadyGlo, 24 h; inhibition, % at 12.6 µM; 360,000 compounds, 1.2% hits; AID 652154;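 active = mean replicate inhibition at least 60% with every replicate also reaching 60%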;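 note: luciferase light reporting Pax8 driven TPO promoter activity; plate controls were median of neutral control wells for no effect and mitoxantrone controls for full effect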
# Shn3 inh set2: reduces Shn3 3'UTR luciferase signal in osteoblasts; Clone20 osteoblast Shn3 3'UTR firefly luciferase, 24 h; inhibition, % at 12.5 µM; 360,000 compounds, 0.52% hits; AID 588674;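 active = mean inhibition of at least 75% with every replicate also reaching 75%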;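 note: 0% = median of neutral control wells and 100% = pilot-screen positive control compound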
# CSC inhib: blocks cancer stem cells | inhibition, % at 7.5 µM | cancer stem cell-like cells viability, luminescence | 300,000 compounds, 1.1% hits; in the data active = inhibition above about 75%; tested in HMLE shEcad cells
# Mdm2-MdmX inh: inhibitors of human Mdm2/MdmX interaction | 330,000 compounds, 3% hits | O15151+Q00987 | SaOS-2 split-luciferase Mdm2/MdmX complementation, luminescence | inhibition, % at 8 µM | AID 485346;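 active = inhibition of at least 50% at 8 µM in the primary screen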
# Target sequence (O15151 whole entry, looked up): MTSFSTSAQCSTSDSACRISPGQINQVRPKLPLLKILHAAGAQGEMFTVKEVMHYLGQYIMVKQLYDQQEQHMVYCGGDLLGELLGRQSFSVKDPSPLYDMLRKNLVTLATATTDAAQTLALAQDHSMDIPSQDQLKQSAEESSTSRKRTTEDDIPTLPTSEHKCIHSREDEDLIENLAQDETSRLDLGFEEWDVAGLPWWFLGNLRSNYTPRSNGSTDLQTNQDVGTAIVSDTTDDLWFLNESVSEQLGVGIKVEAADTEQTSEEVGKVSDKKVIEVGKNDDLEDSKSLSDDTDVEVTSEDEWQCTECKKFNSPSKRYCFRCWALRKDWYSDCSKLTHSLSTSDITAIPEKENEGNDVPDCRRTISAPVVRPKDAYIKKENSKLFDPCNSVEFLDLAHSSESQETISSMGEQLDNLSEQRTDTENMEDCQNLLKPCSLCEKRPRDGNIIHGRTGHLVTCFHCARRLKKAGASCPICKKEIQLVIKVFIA
# Target sequence (Q00987 whole entry, looked up): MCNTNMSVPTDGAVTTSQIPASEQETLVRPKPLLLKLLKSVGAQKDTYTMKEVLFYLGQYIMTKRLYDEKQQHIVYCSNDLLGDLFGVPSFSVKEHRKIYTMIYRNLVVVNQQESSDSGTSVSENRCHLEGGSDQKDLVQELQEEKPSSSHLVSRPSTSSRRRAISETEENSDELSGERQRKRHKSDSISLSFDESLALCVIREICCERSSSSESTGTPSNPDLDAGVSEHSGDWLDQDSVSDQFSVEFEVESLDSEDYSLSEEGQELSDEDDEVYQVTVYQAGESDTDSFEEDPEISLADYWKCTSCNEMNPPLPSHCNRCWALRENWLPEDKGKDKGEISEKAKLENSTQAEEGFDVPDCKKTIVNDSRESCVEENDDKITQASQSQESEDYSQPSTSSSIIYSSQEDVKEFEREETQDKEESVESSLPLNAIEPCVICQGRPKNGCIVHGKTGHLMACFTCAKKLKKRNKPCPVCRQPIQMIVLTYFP
# Gli-Sufu antag: blocks Gli-Sufu signaling in a luciferase reporter; Sufu-KO-LIGHT fibroblasts, Gli luciferase reporter luminescence; inhibition, % at 5 µM; 340,000 compounds, 0.74% hits; AID 588413;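 active = inhibition above about 55%, limit read from the data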;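 note: 0% = DMSO-treated cells and 100% = wells with medium but no cells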
# Beta apoptosis: beta cell apoptosis inhibition | INS-1E cytokine-induced death, ATP luminescence, 48 h; percent of positive-control rescue, neutral wells zero | protection from apoptosis, % (no concentration beside the values) | 300,000 compounds, 0.8% hits | AID 435005;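 active = Every replicate reaches about 75%, or at least half do and their mean reaches it too, limit read from the data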;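 note: 0% = cytokine-treated negative control wells and 100% = positive control rescue; higher means more ATP so stronger rescue from cytokine killing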
# * = called active by the depositor; x = not tested or not shown.
SMILES,PAX8 inh HTS,Shn3 inh set2,CSC inhib,Mdm2-MdmX inh,Gli-Sufu antag,Beta apoptosis
C[C@H](CO)N1C[C@H](C)[C@@H](CN(C)C(=O)Cc2ccccc2)OCCCC[C@H](C)Oc2ccc(NC(=O)Nc3ccc(C(F)(F)F)cc3)cc2C1=O,87*,x,x,x,x,x
CC(=O)Cc1cc(O)c2ccccc2c1OC(=O)c1ccc(Br)cc1,-1,6,37,31,15,108*
Cc1ccccc1Nc1c(-c2ccccn2)nc2c(C)cccn12,0,-7,6,-19,0,96*
O=S(=O)(c1ccc2ccccc2c1)N1CCN(Cc2ccc(OCCO)cc2)CC1,-29,x,x,x,x,x
C[C@@H]1CN([C@H](C)CO)C(=O)Cc2cc(N(C)C)ccc2O[C@H]1CN(C)Cc1ccc(-c2ccccc2)cc1,6,x,x,x,x,x
C=CC[C@H](CC(=O)N(CCO)Cc1ccccc1)C(=O)N[C@@H](COC(=O)[C@H](CC=C)CC(=O)OC(C)(C)C)Cc1c[nH]c2ccccc12,103*,-9,0,23,13,-2
Fc1ccccc1-c1nc(NCCCN2CCOCC2)c2ccccc2n1,-14,7,2,4,6,-1
COc1cc(/C=C/C(=O)c2ccc3c(c2)OCO3)cc(Cl)c1O,-9,-13,113*,24,-22,-2
CC1CCN(S(=O)(=O)c2ccc3c(c2)CC(C)N3C(=O)C2CCC2)CC1 (stereo not drawn),15,17,x,23,17,14
C[C@@H]1CN([C@@H](C)CO)C(=O)c2ccccc2-c2ccccc2CO[C@@H]1CN(C)Cc1ccc2c(c1)OCCN2C,90*,x,x,x,x,x
CC(=O)Oc1c(Cl)cc(Cl)cc1/C=C/c1ccc2ccccc2n1,x,3,109*,9,1,13
COC1=C(OC)C(=O)C(Sc2ccc3ccccc3c2)=CC1=O,52,87*,x,x,-9,x
Cc1ccccc1C(=O)N1CCN(c2ccc(NC(=O)c3ccc4c(c3)OCO4)cc2)CC1,26,62,77*,22,36,4
N#C[C@H]1[C@@H](c2ccc(C#CC3CCCCC3)cc2)[C@@H](CO)N1C(=O)Cc1ccccn1,61*,x,x,x,x,x
O=C(Cc1ccccc1)N1C[C@H]2[C@@H](c3ccccc31)[C@@H](CO)N2C(=O)c1cccc(F)c1,7,x,x,x,x,x
COc1ccc(C(=O)NN/C(C)=C/C(=O)C(F)(F)C(F)(F)C(F)(F)F)cc1,-17,-1,123*,44,-18,79*
O=C(CC1SC(=Nc2cccc3ccccc23)N(Cc2ccccn2)C1=O)Nc1ccccc1Br (stereo not drawn),96*,-2,18,3,-2,-8
O=C(Nc1ccc(Cl)c(Cl)c1)O/N=C/c1ccncc1,54,2,75*,11,-3,17
CCCNC(=O)[C@H]1[C@H](CO)[C@H]2Cn3c(ccc(C4=CCCC4)c3=O)[C@@H]1N2C(=O)C1CC1,0,x,x,x,x,x
COc1ccccc1-c1sc2cc3c(cc2c1C#Cc1cncn1C)OCO3,11,-28,138*,20,8,8
CCC1(c2ccc(F)cc2)NC(=O)N(CC(=O)Nc2ccc(-c3nc4ccc(C)cc4s3)cc2)C1=O (stereo not drawn),-68,-7,22,-103,-115,92*
C[C@@H]1CN([C@H](C)CO)C(=O)CCCn2nncc2CO[C@H]1CN(C)C(=O)Nc1ccc(-c2cccs2)cc1,70*,x,x,x,x,x
CC(C)C#Cc1ccc([C@H]2[C@H]3CN(C(=O)c4ccc5c(c4)OCO5)CCCCN3[C@H]2CO)cc1,18,x,x,x,x,x
CC(C)N1CCN(c2ccc(OC[C@H]3CO[C@](Cn4cncn4)(c4ccc(Cl)cc4Cl)O3)cc2)CC1,16,2,52,29,7,-1
CCC(Sc1nc(C)cc(C)n1)C(=O)NC1=NN=C(c2ccc(C)cc2)CS1 (stereo not drawn),x,-8,45,-8,-2,127*
SMILES,PAX8 inh HTS,Shn3 inh set2,CSC inhib,Mdm2-MdmX inh,Gli-Sufu antag,Beta apoptosis
Cc1ccc(-c2cc(C(=O)N3CCN(c4ccc(O)cc4)CC3)c3ccccc3n2)cc1,-48,-29,79*,34,-16,-3
COC(=O)c1c(NC(=O)CC2SC(N)=NC2=O)sc2c1CCC(C(C)(C)C)C2 (stereo not drawn),-25,-1,109*,36,5,0
COc1ccc(CNC(=O)C[C@H]2CC[C@H]3[C@@H](COc4ccc(NC(=O)C(C)C)cc4C(=O)N3C)O2)cc1,-6,x,x,x,x,x
CC(C)NC(=O)Nc1ccc2c(c1)C(=O)N(C)[C@H]1CC[C@H](CC(=O)NC3CCCCC3)O[C@H]1CO2,4,x,x,x,x,x
C[C@H]1CCCCO[C@H](CN(C)C(=O)Nc2ccc(C(F)(F)F)cc2)[C@@H](C)CN([C@@H](C)CO)C(=O)c2cc(NS(=O)(=O)c3cccs3)ccc2O1,79*,x,x,x,x,x
COCc1cn(CC[C@H]2CC[C@@H](NC(=O)Nc3ccc(Cl)cc3)[C@@H](CO)O2)nn1,-24,x,x,x,x,x
Oc1ccc(Br)cc1-c1n[nH]c(=S)n1Cc1ccccc1,7,-5,-1,14,6,-2
C[C@@H]1CCCCO[C@H](CN(C)C(=O)Cc2ccccc2)[C@H](C)CN([C@@H](C)CO)C(=O)c2cc(NC(=O)Nc3ccc(C(F)(F)F)cc3)ccc2O1,79*,x,x,x,x,x
O=C(Nc1cccc(Cl)c1)N[C@@H]1CC[C@H](CCNC(=O)C2CCOCC2)O[C@H]1CO,9,x,x,x,x,x
O=C(Nc1cccc(Cl)c1)Nc1cccc(C(=O)O)c1,14,22,9,-4,-38,-7
Cc1cccc2[nH]c3c(N4CC=C(c5ccc(F)cc5)CC4)ncnc3c12,15,-23,78*,25,6,3
C[C@H]1CCCCO[C@H](CN(C)C(=O)Nc2cccc3ccccc23)[C@@H](C)CN([C@@H](C)CO)C(=O)c2cc(NC(=O)c3ccncc3)ccc2O1,16,x,x,x,x,x
COC(=O)C[C@@H]1CC[C@@H]2[C@H](COc3ccc(NC(=O)c4cc(C)on4)cc3C(=O)N2C)O1,24,x,x,x,x,x
Cc1cccc(NC(=O)/C=C/c2ccc([N+](=O)[O-])s2)c1,73*,91*,107*,x,36,99*
C[C@@H]1CCCCO[C@H](CN(C)CC2CC2)[C@H](C)CN([C@@H](C)CO)C(=O)c2cc(NS(=O)(=O)c3cn(C)cn3)ccc2O1,-15,x,x,x,x,x
CC1(C)Cc2ccccc2C(CSc2ccccc2C(=O)O)=N1,-48,3,76*,22,8,-3
COc1ccc(S(=O)(=O)Nc2ccc3c(c2)CC(=O)N([C@H](C)CO)C[C@H](C)[C@H](CN(C)Cc2ccc(-c4ccccc4)cc2)O3)cc1,17,x,x,x,x,x
COc1cc2nc(N(CCCN(C)C)C(=O)c3ccc(S(=O)(=O)N4CCc5ccccc5C4)cc3)sc2cc1OC,10,-27,-5,30,23,x
CC1CN(CC(O)COc2ccc(C(C)C)cc2)CC(C)O1 (stereo not drawn),x,2,44,14,9,-4

# Screens deposited in PubChem BioAssay by several laboratories.
